# In the library only some 11% were active in any assay of this set; here they are far more common.
# BAZ2B block = qHTS Assay for Inhibitors of BAZ2B | Bromodomain adjacent to zinc finger domain protein 2B (Homo sapiens), Q9UIF8 | AlphaScreen BAZ2B-H3K14Ac peptide displacement | 360,000 tested, 4.4% active | Potency, µM (titrated, usually from 114 µM), inactives show top-dose activity change, negative = inhibition, hits mostly inhibitors; note: % is set by controls: 0 for no effect and ±100 for the full control effect; nearly all actives have a fitted effect of over 60% in size
#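 AlphaScreen displacement: compounds (up to 110uM) incubated 30 min at room temperature with a preformed 50 nM BAZ2B/50 nM biotinylated H3K14Ac peptide complex in PBS pH 7.4 with Tween-20. Donor and acceptor beads at 10 ug/mL final added, 20 min light-protected before reading.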
# G9a block = qHTS Assay for Inhibitors of Histone Lysine Methyltransferase G9a | Histone-lysine N-methyltransferase EHMT2 (Homo sapiens), Q96KQ7 | G9a H3K9 monomethylation, AlphaScreen, 2 h | Potency, µM (highest dose often 102 µM), for the others: top-dose activity, negative = inhibition, hits mostly inhibitors | 350,000 tested, 8.8% active; note: % is set by controls: 0 for no effect and ±100 for the full control effect; nearly all actives have a fitted effect of over 75% in size
#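 AlphaScreen read-out: biotin-H3K9 peptide (500 nM) methylation by 20 nM enzyme with 20 uM SAM, 2 h at room temperature after 15 min compound preincubation; anti-monomethyl H3K9 antibody plus donor/acceptor beads, 10 min dark.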
# L3MBTL1 block = qHTS Assay for the Inhibitors of L3MBTL1; AlphaScreen L3MBTL1–H3K9me1 peptide binding; Potency, µM (series often up to 57.1 µM), for inactives: at the highest dose activity, negative = inhibition, most hits filed as inhibitors; 230,000 tested, 0.66% active; AID 485360, 2010; note: % is set by controls: 0 for no effect and ±100 for the full control effect; nearly all actives have a fitted effect of over 60% in size
#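 First, the protein-peptide complex forms for 30 min at room temperature (L3MBTL1 50 nM, biotinylated H3K9me1 peptide 75 nM). Next, compounds are pin-transferred and incubated 30 min. Finally, AlphaScreen beads are added and read after 30 min.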
# JMJD2A Tudor inh = qHTS Assay for Inhibitors of JMJD2A-Tudor Domain; Lysine-specific demethylase 4A (Homo sapiens), O75164; AlphaScreen JMJD2A-Tudor / H3K4me3 peptide binding; Potency, µM (highest dose often 114 µM), for the others: top-dose activity change, negative = inhibition, hits mostly inhibitors; 390,000 tested, 4.4% active; AID 504339, 2011; note: % is set by controls: 0 for no effect and ±100 for the full control effect; nearly all actives have a fitted effect of over 50% in size
# HP1b chromo inh = HTS for Inhibitors of HP1-beta Chromodomain Interactions with Methylated Histone Tails; AlphaScreen HP1-beta / biotin-H3K9me3 peptide binding; Potency, µM (doses to about 114 µM), inactives show top-dose activity change, negative = inhibition, actives largely listed as inhibitors; 390,000 tested, 0.56% active; note: nearly all actives have a fitted effect of over 70% in size
#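 HP1-beta protein (50 nM final) preincubated 30 min at room temperature with biotinylated H3(1-18)K9me3 peptide (50 nM) in PBS pH 7.4, 0.01% Tween-20, then compound added for 30 min. AlphaScreen streptavidin donor/nickel chelate acceptor beads (10 ug/mL final), 30 min dark, luminescence read.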
# * marks the source's active call; other numbers are inactive results; ? = inconclusive; . = not tested or not shown; ! = not confirmed by another sample; [ ] = another dose, or the depositor's remark. Calls come from the whole dose curve; as a rule, active = well fitted inhibition curve with a large enough effect; inconclusive = small, poorly fitted or top-dose-only effect; inactive = no such curve, though single readings can be large or run the other way. Potency is the fitted concentration of half-maximal effect.
SMILES,BAZ2B block,G9a block,L3MBTL1 block,JMJD2A Tudor inh,HP1b chromo inh
Cc1cccc(OCC(=O)Nc2nonc2NC(=O)COc2cccc(C)c2)c1,.,.,.,-18%,15%
CC(=O)c1ccc(N2CCN(c3ncnc4c3nc3n4CCCC3)CC2)cc1,-3%,3%[59 µM],.,-12%,7%
COC(=O)c1c(NC(=O)Cc2coc3cc(C)ccc23)sc2c1CCCC2,-7%,6%[59 µM],.,-9%,26%
CC(C)(C)c1ccccc1NC(=O)CN1C(=O)NC(Cc2ccccc2)C1=O (stereo not given),71µM*,-4%[0.501 µM],35%,-10%,20%
O=c1[nH]c(CSc2nnc(COc3ccccc3)n2-c2ccccc2)nc2ccccc12,3%,4.5µM*,?,?,-18%
Cc1nn(-c2ncc(C(F)(F)F)cc2Cl)c(=O)n1-c1ccc(F)cc1,-12%,11%,17%,50µM*,10%
O=C(O)c1cc(-c2cccnc2)nn1-c1ccccn1,?,28µM*,2%,-9%,36%
CC(C)C(C)(C#N)NC(=O)CSc1nnc(-c2ccncc2)n1Cc1ccccc1 (stereo not given),6%,-8%,3%,71µM*,?
Fc1ccc(CNCc2ccccc2Cl)cc1,.,2.8µM*,12%,20µM*,?
CC(=O)OCC(NC(=O)C(Cc1ccccc1)NC(=O)OC(C)(C)C)C1OC(n2cc(C)c(=O)[nH]c2=O)C(OC(C)=O)C1OC(C)=O (stereo not given),.,.,.,-6%,20%
Cc1ccc(S(=O)(=O)Nc2nc3ccccc3nc2NCc2ccco2)cc1,-8%,?,-2%,-20%,39%
O=C1Nc2ccccc2N2CCCC12 (stereo not given),-23%,20µM*,-21%,.,.
CCOC(=O)C1=C(C)NC(C)=C(C(=O)OC)[C@@H]1c1cccc([N+](=O)[O-])c1,.,1%[21.5 µM],.,.,.
CSc1ccc(S(=O)(=O)Nc2ccc(F)cc2)cc1,3%,17%[59 µM],6%,-7%,16%
CCCNS(=O)(=O)c1ccc(CCC(=O)N2CCCCC2)cc1,-1%,16%[12.7 µM],-3%,20µM*,?
COc1c2c(c(CCC(=O)O)c3c1C=CC(C)(C)O3)OC(C)(C)C=C2,.,.,.,-27%,22%
Cc1cccn2c(Nc3ccccc3)c(-c3ccccn3)nc12,18µM*,40µM*,.,13µM*,9%
Cc1ccc(S(=O)(=O)NCCC(=O)NC2CCC(C)CC2)cc1 (stereo not given),-3%,5%[59 µM],1%,-5%,54%
CN(C)c1ccc(CNC(=O)c2sc3ncccc3c2-n2cccc2)cc1,18µM*,22µM*,.,28µM*,?
COc1cccc(CNCc2cccn2-c2nnc(N3CCN(c4ccccc4)CC3)s2)c1,?,?,.,50µM*,-23%
CN(CCO)c1cc(N2CCN(C(=O)c3ccco3)CC2)c2nonc2c1[N+](=O)[O-],-27%,15%[59 µM],5%,-9%,26%
COc1ccc(-n2c(-c3ccccc3)cc3c2CCCC3=O)cc1,11µM*,13µM*,32µM*,32µM*,?
COC(=O)N1CC=CC1(C)C(=O)NCc1cc(F)cc(C(F)(F)F)c1 (stereo not given),3%,10%,4%,-4%,44%
CCOC(=O)c1cccc(NC(=O)c2ncoc2-c2ccco2)c1,-9%,9%[59 µM],.,-15%,37%
COc1cccc(C(=O)N/N=C/c2ccc(OC)c(COc3ccccc3C(N)=O)c2)c1,-2%,63%,.,-22%,31%
COc1ccccc1C(=O)Nc1nc2nc(C)c(Cc3ccccc3)c(=O)n2[nH]1,?,?,.,-30%,32%
CCOc1ccc(Nc2ccc(S(=O)(=O)N3CCN(C)CC3)cc2[N+](=O)[O-])cc1OCC,?,14%[12.7 µM],-29%,?,?
